This is an account of results in PubChem BioAssay (NCATS).

Values joined by “and” are separate entries in the source; they are usually repeats but may differ in a detail not shown here. Identical values can stand only once. Records with an inconclusive call do not appear. Unmarked numbers belong to inactive results. Active and inactive are the calls of the source. The call rests on the fitted dose curve; in most records, active means well fitted cell-killing curve with a large enough effect; inconclusive means small, poorly fitted or top-dose-only effect, or effect the other way; inactive means no such curve, though single readings can be large or run the other way.
Potency means the concentration at half of the fitted maximal effect.

The first test in a line: Viability qHTS for spleen associated tyrosine kinase inhibitor (SYKi) naive MV4-11 cells (AID 1963823). Further: nearly all actives have a fitted effect of over 40% in size. Conditions: MV4-11 AML viability, CellTiter-Glo luminescence, 72 h; series mostly up to 45 µM; viability (% of control): at the top concentration. In short, it runs like this:
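Compounds were dispensed acoustically onto plates, MV4-11 cells (SYKi-naive) added at 500 per well, and plates incubated 72 hr at 37 C. CellTiter-Glo was added and luminescence measured after 10 min.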
Regarding `CONC(=O)Nc1ccc(-c2sc3c(c2CN(C)Cc2ccccc2)c(=O)n(-c2ccccc2)c(=O)n3Cc2c(F)cccc2F)cc1`, the Potency was 16.6 µM (active).

Take `CSc1ccc(C(=O)/C=C/c2cc(C)c(OC(C)(C)C(=O)O)c(C)c2)cc1`: the Potency is 3.03 µM (active).

As to `NC(=O)C1(N2CCCCC2)CCN(CCCN2c3ccccc3CCc3ccc(Cl)cc32)CC1`, the Potency was 8.41 µM (active).

On to `COc1cc(N2CCN(C)CC2)ccc1Nc1ncc2c(n1)N(C)c1ccccc1C(=O)N2C`, for which the Potency is 0.934 µM (active).

As to `O=C(O)C[C@H](O)C[C@H](O)/C=C/c1c(C2CC2)nc2ccccc2c1-c1ccc(F)cc1`, the Potency is 461 nM (active) and 525 nM (active).

Turning to `CNCc1ccccc1`, the “viability (% of control)” value is 89.6%.

The next test in a line: Viability qHTS for spleen associated tyrosine kinase inhibitor (SYKi) drug resistant MV4-11 cells (AID 1963824). Further: nearly all actives have a fitted effect of over 35% in size. The following applies: SYKi-resistant MV4-11 viability, CellTiter-Glo, 72 h; series mostly up to 45 µM; viability, % of control: at the top concentration. In short, it runs like this: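 SYK-inhibitor-resistant MV4-11 AML cells were seeded at 500 per well onto compound and cultured 72 hours (37 °C, 5% CO2). CellTiter-Glo was then added, and after 10 min at room temperature, luminescence gave viability.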
`C[C@@H](Nc1ncnc2[nH]c(-c3ccc(O)cc3)cc12)c1ccccc1`: the Potency is 5.17 µM (active) and 10.5 µM (active).

With `CC(=O)OCC[N+](C)(C)C`, the “viability, % of control” value was 83%.

`CC(NC(CCc1ccccc1)C(=O)O)C(=O)N1C(=O)N(C)CC1C(=O)O` (stereo not drawn): the “viability, % of control” value was 91.4%.

For the compound `CN1CC(=O)N2[C@H](c3ccc4c(c3)OCO4)c3[nH]c4ccccc4c3C[C@@H]2C1=O`, the “viability, % of control” value was 93.5%.

As to `CC(=O)[C@]1(N)Cc2c(O)c3c(c(O)c2[C@@H](O[C@H]2C[C@H](O)[C@H](O)CO2)C1)C(=O)c1ccccc1C3=O`, the Potency was 4.68 µM (active).

On to `O=C(Nc1cc(Oc2cc(F)c(NC(=O)C3(C(=O)Nc4ccc(F)cc4)CC3)cc2F)ccn1)C1CC1`, for which the Potency was 25.9 nM (active) and 66.1 nM (active).

Regarding `CC(C)(Oc1ccc(CCNC(=O)c2ccc(Cl)cc2)cc1)C(=O)O`, the “viability, % of control” value was 86.3%.
